DRD3 agonist: qHTS of D3 Dopamine Receptor Agonist: qHTS. D(3) dopamine receptor (Homo sapiens), P35462. AID 652048, 2013. max activation, %. actives 0.58% (n = 410,000). D3R DiscoveRx beta-arrestin cells, luminescence, 90 min; in the data active = max activation above about 30%; note: 0% is about no effect
Target sequence (P35462 whole entry, looked up): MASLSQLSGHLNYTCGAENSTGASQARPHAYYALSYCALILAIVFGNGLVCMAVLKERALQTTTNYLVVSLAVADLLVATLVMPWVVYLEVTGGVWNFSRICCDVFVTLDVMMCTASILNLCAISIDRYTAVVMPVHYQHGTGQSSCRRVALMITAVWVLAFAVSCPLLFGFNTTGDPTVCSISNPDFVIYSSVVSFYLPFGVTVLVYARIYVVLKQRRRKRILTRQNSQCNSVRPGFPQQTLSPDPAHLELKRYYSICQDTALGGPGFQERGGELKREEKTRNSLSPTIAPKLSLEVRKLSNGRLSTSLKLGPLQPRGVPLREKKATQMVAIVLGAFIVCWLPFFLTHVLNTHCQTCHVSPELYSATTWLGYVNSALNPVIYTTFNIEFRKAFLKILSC
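Agonist-mode cell screen: cells plated at 1500/well and incubated overnight at 37 °C, then exposed to library compounds for 90 min at 37 °C. Detection reagent was added for 30–60 min at room temperature, and luminescence was read.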
DRD3 antagonist: qHTS of D3 Dopamine Receptor Antagonist: qHTS; D(3) dopamine receptor (Homo sapiens), P35462; D3R cells, DiscoveRx beta-arrestin luminescence, antagonist mode; hits give low values; max response, negative = inhibition, %; actives 2.5% (n = 360,000); in the data active = max response below about -50%; inconclusive = no clear call, values can overlap the other calls; note: % is set by controls: 0 for no effect and ±100 for the full control effect
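Cells expressing the human receptor were seeded at 1500 cells/well, incubated overnight at 37 degrees C in 5% CO2, then exposed to library compounds with dopamine controls for 90 minutes at 37 degrees C before luminescent detection.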
TGFb inhibitor: qHTS for Inhibitors of TGF-b. AID 588855, 2011. Potency, µM (titrated, usually from 46.1 µM), inactives show top-dose activity, negative = inhibition, usual class: inhibitors. HepG2 CAGA-GFP TGF-b/SMAD3 reporter, GFP fluorescence, 18 h; TGF-beta stimulated, 500 pg/mL final. actives 1.2% (n = 410,000); note: potency is the fitted concentration of half-maximal effect; % is set by controls: 0 for no effect and ±100 for the full control effect; nearly all actives have a fitted effect of over 65% in size
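Inhibition was scored as loss of TGF-beta-induced (500 pg/mL final, 18 hours, 37 degrees C) GFP in HEPG2 cells carrying a CAGA-GFP reporter, in DMEM with 1% FBS. Well GFP was summed per cell; Activity was normalised to unstimulated and stimulated DMSO wells, then concentration-response fitting.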
ATXN2 expr inh: Primary qHTS for Inhibitors of ATXN expression | AID 1745845, 2022 | Potency, µM (series often up to 57 µM), for the others: at the highest dose activity change, negative = inhibition, usual class: inhibitors | actives 0.72% (n = 360,000) | HEK-293 ATXN2-luciferase reporter, luminescence, 24 h; note: potency is the fitted concentration of half-maximal effect; % is set by controls: 0 for no effect and ±100 for the full control effect; nearly all actives have a fitted effect of over 55% in size
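ATXN2-luciferase reporter cells (luciferase flanked by upstream and downstream ATXN2 gene portions) were treated 24 h at 37 °C with compounds at up to 57 uM. SteadyGlo luminescence gave expression; GF-AFC fluorescence gave viability.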
HepG2 viability: qHTS for Inhibitors of TGF-b: Cytotox Counterscreen | AID 588856, 2011 | actives 0.76% (n = 410,000) | HepG2 CAGA-GFP viability, ATP luminescence, 18 h | Potency, µM (doses to about 46.1 µM), without a hit: at the highest dose activity change, negative = cytotoxicity, hits mostly cytotoxic; note: potency is the fitted concentration of half-maximal effect
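CellTiter-Glo luminescence gave cytotoxicity after 18 hours at 37 degrees C. The cells were HepG2 CAGA-GFP in 1% FBS DMEM, stimulated with 500 pg/mL TGF-beta after compound addition. %Activity was normalised to no-cell wells (complete cell-killing) and DMSO (no toxicity), and curves were fitted and classified.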
ATXN viability: Viability Counterscreen for Primary qHTS for Inhibitors of ATXN expression; S2 cells (HEK-293 line with an ATXN2-luciferase reporter) viability, CellTiter-Fluor protease fluorescence, 24 h; Potency, µM (highest dose often 56.7 µM), most hits filed as cytotoxic; actives 0.49% (n = 400,000); note: potency is the fitted concentration of half-maximal effect; nearly all actives have a fitted effect of over 40% in size
* hit, by the source's call; i = inactive; u = inconclusive; x = no result shown. An excerpt weighted towards active compounds, which were near 4.7% of everything screened. Unless noted, calls come from the whole dose curve; as a rule, active = well fitted curve in the direction sought with a large enough effect; inconclusive = small, poorly fitted or top-dose-only effect, or another doubt; inactive = no such curve, though single readings can be large; an effect the other way counts as inactive or inconclusive.

SMILES	DRD3 agonist	DRD3 antagonist	TGFb inhibitor	ATXN2 expr inh	HepG2 viability	ATXN viability
COc1ccc(C(CC(=O)O)c2ccc3c(c2)OCO3)cc1 (configuration not stated)	-1.4	u	-5.0%	-20.2%	7.9%	i
COc1cc2c(cc1OC)CN(CCc1ccc(NC(=O)c3cc(OC)c(OC)cc3NC(=O)c3cnc4ccccc4c3)cc1)CC2	x	x	x	-26.1%	x	x
COC(=O)c1c(OCC2CCCN(C)C2)cc(=O)n2c1CCN(Cc1ccc(OC)c(O)c1)CC2 (configuration not stated)	x	x	x	x	x	i
CCOC(=O)c1sc(=S)[nH]c1C	2.1	-52.3*	-19.4%	6.8%	4.4%	i
CCCNC(=O)c1nn2c(C(F)(F)F)cc(-c3ccccc3)nc2c1Cl	2.3	14.7	0.3%	-0.7%	-13.1%	u
O=CC1=C(c2ccccc2)Oc2ccccc2O1	2.1	11.9	u	u	-94.1%	22.4µM*
O=C(Nc1ccc(C(F)(F)F)cc1)C1CCCN(S(=O)(=O)c2cccc3cccnc23)C1 (configuration not stated)	4.1	x	11.2µM*	6.4%	-33.6%	i
CCOc1cccc(N2CCN(CCNC(=O)Nc3ccc(C)cc3)CC2)c1C	59.3*	u	17.0%	-25.0%	-6.2%	i
CC(=O)NCCc1nc2cc(NS(=O)(=O)c3ccc(Cl)cc3)ccc2n1C	-5.9	-3.9	5.1%	x	-21.5%	i
CCN(CC)C(=O)[C@H]1C[C@H](CC(=O)NCc2ccc(OC)c(OC)c2)C(=O)N2CCc3c([nH]c4ccc(Cl)cc34)[C@]12C	-6.1	u	u	-12.0%	-7.8%	u
COc1cccc(CNC(=O)c2cccn2-c2nnc(N3CCCC3)s2)c1	3.5	x	u	x	2.2%	x
CCOC(=O)c1c(/N=C/c2cc(C)ccc2O)sc2c1CCN(C)C2	-34.8	-54.0*	-1.6%	-21.2%	-32.5%	i
CCCN1Cc2cccc(C(=O)Nc3cc(Cl)ccc3C)c2C1=O	1.9	x	1.0%	10.3%	-3.3%	i
O=C(O)c1ccc2c(c1)nc(Nc1cccc(Cl)c1)c1ccncc12	x	x	x	9.68µM*	x	x
COc1ccc(C23CC4CC(CC(C4)C2)C3)cc1C(=O)NCCN(C)C	-4.0	-12.7	u	x	15.8µM*	x
CCCCN1C(=O)C(CC(=O)NC2CCCC2)CC(C(=O)N2CCOCC2)=C1C (configuration not stated)	-1.9	1.2	3.2%	11.2%	3.3%	i
Cc1ccc(S(=O)(=O)N2CCc3cc(C(=O)N(C)Cc4ccccc4)ccc32)cc1	3.0	x	u	-39.0%	1.5%	7.08µM*
Cc1cc(C)c(NC(=O)CCCN2CCOCC2)c(C)c1	1.0	-9.9	1.7%	-3.0%	-32.2%	i
Cc1ccc(-n2[nH]c(=O)c(-c3ccccn3)c2C)cc1	5.9	-5.5	2.5%	1.78µM*	-17.8%	i
CCc1cc2c(=O)[nH]c(-c3ccccn3)nc2s1	-22.2	-68.3*	5.01µM*	u	-30.6%	5.62µM*
CCC(=O)Nc1cccc(C(=O)OC)c1	-8.9	-6.3	-2.2%	-13.4%	-38.5%	i
Cc1cc(C)nc(NCCCc2ccccc2)n1	-7.0	-17.1	8.1%	-1.3%	-11.6%	i
CCOCCCNC(=O)c1ccc(N2CCOCC2)c(NS(=O)(=O)c2ccc(OC)cc2)c1	3.3	12.7	12.2%	x	16.5%	i
COc1cc(Br)cc(/C=N/NC(=O)Cc2ccccc2)c1O	-37.1	-19.7	10µM*	u	-66.0%	x
CC(C)c1nc2n(n1)C1(CCCCC1)[C@@H]1CCCC[C@@H]1N2	-16.5	x	5.8%	-8.0%	-15.5%	i
SMILES	DRD3 agonist	DRD3 antagonist	TGFb inhibitor	ATXN2 expr inh	HepG2 viability	ATXN viability
Cc1cc(Nc2ccc(F)cc2)n2c(nc3ccccc32)c1C#N	9.8	x	-9.6%	0.6%	-1.0%	x
CCOC(=O)CN(C)Cc1cn[nH]c1-c1ccc2cc(OC)ccc2c1	-0.4	-5.7	-9.9%	-11.3%	-0.9%	i
CCCCn1c(NC(=O)C2CCCCC2)nc2ccccc21	5.5	19.7	u	-25.4%	-25.1%	i
CC(=O)N(c1cccc(Br)c1)C1C=CS(=O)(=O)C1 (configuration not stated)	-14.8	-66.9*	-5.4%	3.0%	-3.7%	i
CNc1ccc(Br)cc(C(=O)/C=C/c2cc(OC)ccc2OC)c1=O	-6.6	0.0	15.8µM*	u	-79.9%	x
COc1ccc(-c2cccc(NS(=O)(=O)c3cc(C)ccc3OC)c2)nn1	-10.6	x	u	-23.5%	-20.1%	i
N#Cc1ccc(C23CC4(C2)[C@H](CN(P(=O)(c2ccccc2)c2ccccc2)[C@@H]4c2ccccc2)C3c2ccc(Cl)nc2)cc1 (some centres not stated)	-16.6	u	12.6µM*	-37.3%	-28.7%	u
Cc1ccccc1C(=O)NNC(=S)Nc1cccc(C(F)(F)F)c1	11.5	14.7	u	u	10µM*	i
C=CCc1ccc(OCCCCNC2CCCC2)c(OC)c1	-19.8	-68.8*	4.3%	1.8%	5.7%	i
O=c1[nH]nc(CNc2ccc(C(F)(F)F)cc2)c2ccccc12	1.1	2.1	-11.5%	x	0.9%	i
O=C(NC(=S)Nc1ccc(CN2CCOCC2)cc1)c1ccc2c(c1)OCCO2	-3.4	-5.3	u	-8.8%	-3.9%	i
O=C(Cn1ncc2c3ccccc3n(Cc3ccc(F)cc3)c2c1=O)NCCCN1CCCCC1	-13.6	x	9.1%	2.5%	-10.8%	i
Cc1ccc(S(=O)(=O)N2CC=C(c3c(C)n(CC(=O)N4CCCC4)c4ccccc34)CC2)cc1C	-6.1	x	u	-18.8%	-40.4%	i
COc1cccc(CNc2ncnc3sc(C(=O)N4CC5CCC4C5)c(C)c23)c1OC (configuration not stated)	x	x	x	x	x	i

Screens: PubChem BioAssay, National Center for Advancing Translational Sciences (NCATS)
